± gives the standard deviation of the averaged measurements. Whole data set: some 25,000 sequences, median “ln(normalized median fluorescence intensity)” near 10, cut for the highest 2% near 12. The entries come from a sample that favours the highest values as a whole.
Each sequence was assayed on PfAP2-G AP2 domain (GST-tagged) (assay: gcPBM binding intensity (ln(normalized median fluorescence intensity)); higher = stronger DNA binding).
How it was run: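 After 1 h on an Agilent 4 × 180k array of primer-extended double-stranded 36-bp intergenic genomic probes and negative controls, bound GST-tagged P. falciparum DNA-binding domains were detected with Alexa488 anti-GST antibody and scanned at 488 nm. The domains had been expressed in E. coli, and binding took place in 1× PBS with 1% milk, 0.2 mg/ml BSA, 0.5% salmon testes DNA and 0.03% Triton X-100. Binding intensity is the highest Masliner-normalised natural-log median intensity across replicate spots of either probe orientation.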

| Sequence | gcPBM binding intensity (ln) |
| --- | --- |
| TTTCATTTAGCTTTTACACACTATATATTATTGATT [CACACA_site16] | 9.82 ± 0.11 |
| TCACACCTTTTTGGTTGTACTTAAATTTCTTTTTTT [XGTACX_site6438] | 11.2 ± 0.75 |
| GTATATATGTATATGTGTACACATATTCTTAACTCA [XGTACX_site309] | 11.6 ± 0.89 |
| CCCCCCCACGAACACACACACATACATACCACATAT [CACACA_site7149] | 12 ± 1 |
| TGTACAACAATTTTTGCACACACCAAAACATAAAAT [CACACA_site1598] | 11.1 ± 0.2 |
| AACAATTAGAACTTTGCACACTTCTATATATTTTGT [CACACA_site674] | 9.91 ± 0.2 |
| TAATTTTCATATTTCTGTACATATATTATAAATATA [XGTACX_site3480] | 11 ± 0.69 |
| TTTGATGGTACACGTACACACCTTGCAAATATTTTT [CACACA_site4645] | 11.8 ± 1 |
| TATATATATATATTGACACACATGTATTTCAATATT [CACACA_site2832] | 10.1 ± 0.21 |
| AAAAAAAAAAAAATGTAATTTTTTAATTATTTATAT [GTGCAC_negctrl_site436] | 9.47 ± 0.11 |
| CGATACTTTAGGTGTACACAAATATACATGAATGAG [CACACA_site5189] | 11.6 ± 0.84 |
| ATAAGGAAGGGATGCACACAAAAGGGTACATAAGAA [CACACA_site4006] | 11.4 ± 0.71 |
| TATTTTATATAAAGGTGTACTTATACAAAAATATAT [XGTACX_site7435] | 11.5 ± 0.88 |
| AATGTACACGCACCCACACACAAACAAATATAAATA [CACACA_site7319] | 11.4 ± 1 |
| ACCTAAAATAACTACACACACATAAAAAAAAAAAAA [CACACA_site2529] | 10.1 ± 0.47 |
| AAATAGTTAAAAAGGCGTACACATAAATAAATAAAT [XGTACX_site2096] | 11.7 ± 0.81 |
| GTTTATTTTTTCATTTGTACACATAAATAAATATAT [XGTACX_site7752] | 11.5 ± 0.75 |
| AAAATTAATGTTGGTTGTACAAAAATTAAATATGGT [XGTACX_site66] | 11.3 ± 0.75 |
| AAATAAATAAATAGACGTACAAAAATATTATACATT [XGTACX_site6776] | 11.2 ± 0.8 |
| ATATAATGAAGTGAATGTACATATAAAATGTAAAAA [XGTACX_site8052] | 11.1 ± 0.43 |
| TATTCCCCCAAACACACACACACACCCACATACCAC [CACACA_site2304] | 11.1 ± 0.78 |
| ATATATATATATATATGTACATATTTTATTTAATTT [XGTACX_site1807] | 11.2 ± 0.69 |

| Sequence | gcPBM binding intensity (ln) |
| --- | --- |
| AATTCATTTTACCCATGTACACAATTATATTTTATA [XGTACX_site4127] | 11.6 ± 0.83 |
| ATTTATATATATGTATGTACGTATGTGTGTATATGT [XGTACX_site7587] | 11.4 ± 0.88 |
| TTTATTTTTCATTGGGGTACACAAGTTTATTTTATT [XGTACX_site4263] | 11.7 ± 0.96 |
| GTTTTCTAGTGGGGGTGTACATATTTATATTTAATA [XGTACX_site8378] | 11.7 ± 0.86 |
| ATGTAAATACATATATGTACACAAATATATATATAT [XGTACX_site3537] | 11.6 ± 1.1 |
| GTAGGTGTTTTTGGTTGTACATATAAATATATATAC [XGTACX_site3380] | 11.3 ± 0.8 |
| GCTTAATACAGAATAACACACAAAATAAATAAATAA [CACACA_site4041] | 10 ± 0.12 |
| ACAATATAGATTAAAAGTACAAATAGTAAATTATAT [XGTACX_site3165] | 11.2 ± 0.71 |
| TTTTGTAATTTTGTATGTACACATTAAAGTAATATG [XGTACX_site2401] | 11.5 ± 0.91 |
| ATCTTTCGTACATGTACACACAGAAAAAAAAAAAAA [CACACA_site2502] | 11.5 ± 1 |
| ATAAATAATTGTAGTTGTACATGATATTTTTATTAC [XGTACX_site550] | 11.1 ± 0.63 |
| TCTTACTAATTTATGGGGACTTATCACCTATTCAGT [CACACA_negctrl_site652] | 10.5 ± 0.23 |
| TTGCTGTATTTATTTTGTACACATTTGGCATTATAT [XGTACX_site3408] | 11.2 ± 0.73 |
| ACTTATAAAATAACATGTACAAATATTTATTATATA [XGTACX_site133] | 11 ± 0.54 |
| GACTTTTCATTTATAGTGCAAGTTTTTTTTTTTTTT [GTGCAC_site9698] | 10.1 ± 0.23 |
| TGTGTCAAATAATTAATGTCATATATATTTTGTATA [CACACA_negctrl_site1479] | 9.675 ± 0.078 |
| TATTCCCCCCAACACACACACACACCGACATACCAC [CACACA_site8723] | 11.8 ± 1.1 |
| TTACAAATAATTTGTTGTACGCTTTTTTTCTTTTTT [XGTACX_site7199] | 11.7 ± 1.1 |
| ATATTATATTGGATGTTGCACTTAACAAAAGGATAT [GTGCAC_site9478] | 10.2 ± 0.23 |
| TAAACAGTATGCAACGCATGCGTTGTTATATATAAA [TGCATGCA_site232] | 9.88 ± 0.042 |
| TACATACACGGACACACACACATATATATATATATA [CACACA_site5883] | 11.3 ± 0.88 |
| GTATGTATGTATGTATGTACGTATGTATGTATATAT [XGTACX_site3369] | 11.6 ± 0.98 |
